# Reference: PubChem BioAssay (NCATS)
# Records with an inconclusive call do not appear. Entries that show only a call come without a potency. Activity calls are given as the source filed them. The call rests on the fitted dose curve; in most records, active means well fitted inhibition curve with a large enough effect; inconclusive means small, poorly fitted or top-dose-only effect; inactive means flat fitted curve, though single readings scatter.
# Biological target: Calcium and integrin-binding protein 1 (Homo sapiens) (UniProt Q99828)
# Sequence (Q99828 whole entry, looked up): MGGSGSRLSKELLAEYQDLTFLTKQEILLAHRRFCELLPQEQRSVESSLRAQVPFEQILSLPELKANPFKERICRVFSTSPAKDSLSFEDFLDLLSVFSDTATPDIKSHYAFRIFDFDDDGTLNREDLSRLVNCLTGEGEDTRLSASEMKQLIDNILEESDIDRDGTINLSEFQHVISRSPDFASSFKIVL
# Test: Primary qHTS for Identification of Calcium Integrin Binding Protein 1 (CIB1) Competitor (AID 1508620);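 further: GST tagged CIB1 binding a fluorescein labelled alphaIIb integrin peptide tracer; top concentration of the series differs between compounds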
# Conditions: CIB1-GST / FITC-alphaIIb peptide fluorescence polarization; series mostly up to 114 µM
# Procedure, shortened: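 CIB1-GST (1 uM final) and compound incubated 15 min at room temperature before adding FITC-alphaIIb peptide tracer (100 nM final). Competition for binding read by fluorescence polarization (ex 480, em 540) after another 15 min at room temperature.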
row,Compound,Potency
1,Cc1cc(C)nc(NC(=S)N2CCN(c3ccc(C(F)(F)F)cn3)CC2)c1,inactive
2,Cc1cc(NS(=O)(=O)c2ccc(C(=O)NCc3ccc(Cl)c(Cl)c3)cc2)no1,inactive
3,Fc1ccccc1-c1nc(-c2ccc(-c3nn[nH]n3)cc2)no1,inactive
4,FC(F)(F)c1ccccc1-c1nc(NCc2ccc(-c3ccc(Cl)cc3)cc2)c2ccccc2n1,inactive
5,CC(C)c1cc(C(C)C)c(S(=O)(=O)Nc2cccc3cccnc23)c(C(C)C)c1,inactive
6,CN(C)c1cccc(-c2ncnc(N3CCC(C(N)=O)CC3)n2)c1,inactive
7,Cc1cc2c(s1)c1cnn(Cc3c(F)ccc(F)c3F)c(=O)c1n2C,inactive
8,Cc1ccc(NS(=O)(=O)c2ccc3c(c2)N(C)CCO3)cc1C,inactive
9,CCCc1nnc(-c2cnn(C)c2N)n1CCCn1ccnc1,inactive
10,Cc1cc2c(s1)c1cnn(Cc3c(F)c(F)c(C(F)(F)F)c(F)c3F)c(=O)c1n2C,inactive
11,COc1ccc(CNc2ccc(-c3nc4ccccc4[nH]3)cc2)cc1OC,inactive
12,O=C(Nc1ccc(F)c(F)c1)Nc1nnc(-c2ccncc2)s1,inactive
13,Cc1ccc(N2C(=O)c3ccccc3C2=O)c(C)c1,inactive
14,CC(C)(C)c1ccc(C(=O)Nc2ccc(-c3nc4ccccc4[nH]3)cc2)cc1,inactive
15,O=C(NCCc1nc2ccccc2n1CCOc1cccc([N+](=O)[O-])c1)C1CCCCC1,inactive
16,Fc1ccc(-c2ccc(Nc3nc(-c4ccncc4)nc4ccccc34)cc2F)cc1,inactive
17,Cc1ccc2nc3sc(C(=O)NCCN4CCOCC4)cc3cc2c1,inactive
18,FC(F)(F)c1ccccc1-c1nc(NCc2ccc(-c3ccc4c(c3)OCO4)cc2)c2ccccc2n1,inactive
19,Fc1cc(Nc2nc(-c3ccncc3)nc3ccccc23)ccc1-c1cccc(C(F)(F)F)c1,inactive
20,Cc1ccc(NS(=O)(=O)c2cc3c(cc2Br)NC(=O)CO3)cc1C,inactive

row,Compound,Potency
1,CCOC(=O)C1CCN(c2nc(-c3ccc(Br)cc3)cs2)CC1,inactive
2,O=C(/C=C/c1ccc(C(F)(F)F)cc1)Nc1cccc([S+](=O)([O-])Nc2ccccc2F)c1,inactive
3,O=C(Cc1ccc2ccccc2c1)Nc1nnc(-c2ccncc2)s1,inactive
4,COc1ccnc(NC(=S)N2CCN(c3cccc(C(F)(F)F)n3)CC2)c1,inactive
5,CC(=O)Nc1cccc(OC2=NS(=O)(=O)c3ccccc32)c1,inactive
6,COC(=O)c1c(-c2ccccc2)no[n+]1[O-],inactive
7,O=C1CCc2cc(S(=O)(=O)Nc3ccc4c(c3)OCCO4)ccc2N1,inactive
8,CC(C)c1ccccc1-c1ncc(F)c(NCC2CCN(c3cccnc3)CC2)n1,inactive
9,CC(=O)c1ccc(N2CCN(S(=O)(=O)c3ccc4c(c3)CCCN4C(C)=O)CC2)cc1,inactive
10,Cc1cc(C)nc(NC(=S)N2CCN(c3cccc4[nH]ccc34)CC2)c1,inactive
11,CC(=O)Nc1sc2c(c1-c1ccc(C(F)(F)F)cc1)CCNC2,inactive
12,O=C1c2ccccc2C(=O)N1c1cnc2ccccc2c1,inactive
13,O=C(NCCc1nc2ccccc2n1CCOc1ccc(C(F)(F)F)cc1)C1CCCCC1,inactive
14,COc1ccc(-c2nnc3n2N=C(c2c(OC)cccc2OC)CS3)cc1,inactive
15,COc1ccc(-c2ccc(=O)n(CC(=O)NCCc3ccccc3)n2)cc1OC,inactive
16,COc1ccc(C2=Nn3c(nnc3-c3ccccc3C)SC2)cc1OC,inactive
17,O=S(=O)(c1ccc2c(c1)OCCO2)N1CCN(S(=O)(=O)c2ccc(Cl)cc2F)CC1,inactive
18,O=c1[nH]c2ccc(S(=O)(=O)N3CCN(S(=O)(=O)c4ccc5c(c4)OCCO5)CC3)cc2[nH]c1=O,inactive
19,CC(=O)NC(c1cc(F)c2cccnc2c1O)C1CC1 (centres undefined),inactive
